High-throughput results as filed in PubChem BioAssay.
Hits are enriched below; roughly 12% of the tested compounds scored in any of these assays.
G9a block: inhibitors of human histone lysine methyltransferase G9a; AID 504332; Potency, µM (top dose mostly 102 µM), without a hit: at the top dose activity, negative = inhibition, actives largely listed as inhibitors; G9a H3K9 monomethylation, AlphaScreen, 2 h; Q96KQ7; 350,000 tested, 8.8% active; further: on the % scale 0 is the no-effect control and ±100 the full control effect; nearly all actives have a fitted effect of over 75% in size
Target sequence (Q96KQ7 913-1193 limits assumed): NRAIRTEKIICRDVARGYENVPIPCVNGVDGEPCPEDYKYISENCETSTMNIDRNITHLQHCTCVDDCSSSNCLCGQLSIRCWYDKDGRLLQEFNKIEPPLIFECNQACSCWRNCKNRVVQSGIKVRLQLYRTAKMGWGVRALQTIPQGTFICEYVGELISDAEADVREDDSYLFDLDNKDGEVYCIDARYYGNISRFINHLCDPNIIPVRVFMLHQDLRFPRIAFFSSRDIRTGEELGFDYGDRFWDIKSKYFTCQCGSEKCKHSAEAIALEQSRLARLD
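Compounds were preincubated with 20 nM G9a for 15 min, after which biotinylated H3K9 peptide (500 nM) and SAM (20 uM) started a 2 h room-temperature reaction. Monomethylated product was quantified by antibody-based AlphaScreen chemiluminescence.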
Sfp PPTase inh: Sfp phosphopantetheinyl transferase inhibition. 310,000 tested, 3.5% active. Potency, µM, for inactives: largest response in the series, negative = inhibition, actives largely listed as inhibitors. Biochemical Sfp PPTase activity, qHTS;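 further: the enzyme is Sfp with the accession as filed and its product quenches rhodamine fluorescence; 0% = enzyme reaction without inhibitor and -100% = no enzyme wells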
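After 15 min at room temperature with compound, 15 nM Sfp received 5 uM rhodamine-CoA plus 12.5 uM BHQ-2-ybbR (50 mM Hepes pH 7.6, 10 mM MgCl2). Rate came from the fluorescence difference over 30 min, ex 525/em 598 nm.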
HP1b chromo inh: blocks HP1-beta chromodomain binding to methylated histone tails; 390,000 tested, 0.56% active; AlphaScreen HP1-beta / biotin-H3K9me3 peptide binding; Potency, µM (doses to about 114 µM), for inactives: at the highest dose activity change, negative = inhibition, hits mostly inhibitors; further: nearly all actives have a fitted effect of over 70% in size
Target sequence (P83916 whole entry, looked up): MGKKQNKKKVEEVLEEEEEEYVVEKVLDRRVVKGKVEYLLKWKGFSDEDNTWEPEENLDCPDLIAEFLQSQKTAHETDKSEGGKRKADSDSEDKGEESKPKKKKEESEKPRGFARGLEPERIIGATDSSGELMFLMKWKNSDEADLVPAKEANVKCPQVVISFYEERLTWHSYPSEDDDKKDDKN
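Compound inhibition of the preformed complex between 50 nM HP1-beta and 50 nM biotinylated H3K9me3 peptide was read by AlphaScreen. Buffer was PBS pH 7.4 with 0.01% Tween-20. Incubations ran 30 min at room temperature, with 10 ug/mL donor/acceptor beads.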
BAZ2B block: blocks human BAZ2B; AlphaScreen BAZ2B-H3K14Ac peptide displacement; Q9UIF8; 360,000 tested, 4.4% active; Potency, µM (highest dose often 114 µM), for inactives: at the top dose activity change, negative = inhibition, actives largely listed as inhibitors; further: on the % scale 0 is the no-effect control and ±100 the full control effect; nearly all actives have a fitted effect of over 60% in size
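Multi-concentration screen (max 110 uM) measuring displacement of acetylated histone H3 peptide from BAZ2B by AlphaScreen, using 50 nM protein, 50 nM peptide and 10 ug/mL streptavidin donor plus Ni-chelate acceptor beads.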
PLK1 PBD inh: PLK1 (human) polo-box domain binding inhibition. AID 720504. Potency, µM, inactives show max response, negative = inhibition, most hits filed as inhibitors. Plk1 PBD binding of FITC phosphopeptide, fluorescence polarization. P53350. 360,000 tested, 2.8% active; further: series mostly up to about 57 µM; on the % scale 0 is the no-effect control and ±100 the full control effect; nearly all actives have a fitted effect of over 65% in size
JMJD2A Tudor inh: inhibitors of human JMJD2A Tudor domain; O75164; AlphaScreen JMJD2A-Tudor / H3K4me3 peptide binding; Potency, µM (highest dose often 114 µM), without a hit: at the highest dose activity change, negative = inhibition, usual class: inhibitors; 390,000 tested, 4.4% active; AID 504339; further: on the % scale 0 is the no-effect control and ±100 the full control effect; nearly all actives have a fitted effect of over 50% in size
* marks the source's active call; other numbers are inactive results; ? = inconclusive; / = not tested or not shown; [ ] = remark or other dose. The call rests on the fitted dose curve; in most records, active means well fitted curve in the direction sought with a large enough effect; inconclusive means small, poorly fitted or top-dose-only effect, or another doubt; inactive means no such curve, though single readings can be large; an effect the other way counts as inactive or inconclusive. Potency means the concentration at half of the fitted maximal effect.

SMILES	G9a block	Sfp PPTase inh	HP1b chromo inh	BAZ2B block	PLK1 PBD inh	JMJD2A Tudor inh
COc1ccccc1N(CC(=O)Nc1ccc2c(c1)OCO2)S(=O)(=O)c1ccccc1	28.2µM*	-5.3%	-3.5%	56.2µM*	-7.0%	?
O=C(Nc1ccccc1)N1CC[C@@]2(CCCN(C(=O)c3csnn3)C2)C1	-1.6%[12.7 µM]	11.2%	/	/	/	/
O=C(O)c1ccc(N/N=C/c2ccc(-c3cc(Cl)ccc3Cl)o2)cc1	-38.8%	-26.2%	-8.1%	79.4µM*	21.2µM*	39.8µM*
CCN(c1ccccc1)S(=O)(=O)c1ccc(NC(=O)c2cc(=O)c3cc(C)c(C)cc3o2)cc1	2.2%[59 µM]	/	18.6%	0.6%	/	-9.0%
CCOc1cc(S(=O)(=O)n2ccnc2)ccc1Cl	?	6.2%	5.7%	79.4µM*	-4.7%	5.6%
COc1ccccc1NC(=S)NCCN1CCOCC1	-1.9%[59 µM]	-2.2%	11.7%	-2.4%	?	12.0%
C=CCn1c(Cc2cccs2)nnc1SCC(=O)c1cccc(Br)c1	31.6µM*	-1.8%	29.3%	-7.1%	?	-25.2%[57.1 µM]
Cc1cccc(N2NC(=O)/C(=C/c3ccc(-c4ccc(Cl)c(C(=O)O)c4)o3)C2=O)c1	12.6µM*	-12.4%	?	/	16.8µM*	?
COc1cccc(-n2cc(-c3ccc(F)cc3)[nH]c2=S)c1	?	?	14.1%	50.1µM*	-4.9%	44.7µM*
CCCCOc1ccccc1NC(=O)Cn1c(-c2cncs2)nc2ccccc21	-41.7%[59 µM]	/	29.2%	-18.2%	/	-16.0%
CCOc1ccc2nc(N(CCN(C)C)C(=O)c3ccc4c(c3)CCCC4)sc2c1	39.8µM*	50.1µM*	-15.3%	?	-14.9%	35.5µM*
C/C(CC(=O)Nc1ccc(N(C)C)cc1)=N\NC(=O)c1ccc(Cl)cc1Cl	-8.7%[59 µM]	4.2%	10.1%	?	2.0%	?
COc1ccccc1NC(=O)/C(C#N)=C/c1cc([N+](=O)[O-])ccc1N1CCCC1	-4.8%[59 µM]	7.2%	37.6%	8.6%	10.6µM*	-8.7%
Cc1ccc(Cn2cc(S(=O)(=O)c3ccc(C(C)C)cc3)c(=O)c3cc4c(cc32)OCO4)cc1	44.7µM*	?	8.7%	-0.8%	-10.2%	-30.8%
O=C(O)c1ccccc1Nc1ccc([N+](=O)[O-])cc1	?	17.4%	41.4%	-30.2%	-9.0%	-9.1%
Cc1cc(C(=O)CN2C(=O)NC(C)(c3cccc(Br)c3)C2=O)c(C)n1Cc1ccco1 (configuration not stated)	50.1µM*	-3.1%	-15.8%	-3.1%	4.3%	-30.9%
Cc1nc(CSc2nsc(/C=C/N(C)C)c2C#N)cs1	20µM*	?	?	39.8µM*	-8.5%	?
[O-][n+]1ccccc1SSc1cccc[n+]1[O-]	1.26µM*	0.708µM*	/	/	/	/
O=C(CN1CCN(S(=O)(=O)c2ccc(Br)cc2)CC1)N/N=C/c1ccc(Br)s1	3.0%[59 µM]	2.9%	-5.5%	?	23.8µM*	-35.3%
CC(C)ON(C(C(=O)NO)C(C)C)S(=O)(=O)c1ccc(-c2ccccc2)cc1 (configuration not stated)	/	-7.4%	/	/	/	/
CCOC(=O)CNC(=O)Cn1nc(N2CCN(c3ccccc3)CC2)ccc1=O	7.0%[59 µM]	/	25.8%	-2.5%	/	-11.0%
COCCCNC(=O)/C=C1\Sc2ccccc2N(Cc2ccccc2F)C1=O	-7.1%[59 µM]	8.6%	66.4%	-36.0%	-14.5%	-8.1%[11.4 µM]
CCNC(=S)N1CCN(c2ccc([N+](=O)[O-])cc2)CC1	-0.9%	2.5%	-22.7%	-25.1%	29.9µM*	-17.8%[11.4 µM]
Cc1ccc(CNC(=O)CN2CCCN(Cc3ccc(F)cc3)S2(=O)=O)cc1	-1.8%[12.7 µM]	/	41.7%	1.8%	/	5.6%
COc1ccc(CC(=O)N2CCN(C(=O)c3ccco3)CC2)cc1	?	-23.9%	12.3%	-1.3%	-21.2%	-6.6%
SMILES	G9a block	Sfp PPTase inh	HP1b chromo inh	BAZ2B block	PLK1 PBD inh	JMJD2A Tudor inh
S=C(Nc1ccc(Cl)cc1)N(CCCN1CCOCC1)Cc1ccco1	-9.9%[59 µM]	7.0%	-2.9%	-21.3%	-12.3%	-18.5%
COc1ccc(S(=O)(=O)N2CCCCCC2)cc1	-0.8%[59 µM]	22.6%	16.1%	-2.8%	-6.2%	-14.4%
C/C=C(\C=C\[C@@H](C)C/C=C/CC/C=C/C=C\C[C@@H](OC)/C(C)=C\C=C(C)C)CC(=O)O	/	0.9%	/	/	/	/
COc1cc(C(=S)N2CCCC2)ccc1O	14.1µM*	?	-25.8%	-5.7%	26.7µM*	-1.3%
COc1ccc(NC(=O)CC(C)c2ccccc2)cc1S(=O)(=O)N1CCOCC1 (configuration not stated)	?	/	28.4%	10.0%	-2.4%	-13.9%
Cc1occc1C(=O)N/N=C/c1cccc2ccccc12	1.2%	4.3%	1.6%	0.6%	1.7%	1.8%
FC(F)(F)c1cnc(Sc2nnc(-c3cccs3)n2CC2CCCO2)c(Cl)c1 (configuration not stated)	-35.7%[12.7 µM]	-0.1%	15.4%	-27.0%	0.5%	-8.5%
CC1CCCN(C(=S)Nc2ccc(Nc3ccccc3)cc2)C1 (configuration not stated)	39.8µM*	?	?	-37.8%	?	?
COc1ccc(/C=N/Nc2ccc(C(F)(F)F)cc2[N+](=O)[O-])cc1O	?	-2.6%	?	?	?	89.1µM*
CC(C)Oc1ccc(S(=O)(=O)N2CCOCC2)cc1NC(=O)CC1OC(=O)c2ccccc21 (configuration not stated)	15.8µM*	/	16.2%	-2.9%	-0.8%	-11.5%
CC(=O)CSc1nc2cc3c(cc2cc1C#N)OCCO3	1µM*	26.5%	21.4%	-22.4%	0.4%	-9.0%
COC(=O)[C@@H]1C[C@@]1(C)[C@@H](NC(=O)OCc1ccccc1)c1ccccc1	/	23.3%	/	/	/	/
CO[C@H]1COC(=O)CCC[C@H](C)[C@@H](OC)COC(=O)C/C=C\[C@@H]1C	/	20.5%	/	/	/	/
Cc1ccc(CCN2CC(C(=O)NCCN(C)C)CC2=O)cc1 (configuration not stated)	13.5%	0.8%	32.5%	-12.0%	-11.0%	-15.2%
Cc1occc1C(=O)NCc1ccccc1	9.5%[0.0925 µM]	-3.5%	38.6%	-15.7%	-1.2%	-10.0%
COc1ccc(C)cc1NCc1ccc([N+](=O)[O-])cc1	-0.8%[0.501 µM]	4.7%	?	39.8µM*	-1.0%	50.1µM*
CC(=O)Oc1ccc(C(=O)Nc2cccc(-c3nnc(-c4ccco4)o3)c2)cc1	50.1µM*	-1.9%	17.3%	-29.0%	-6.2%	-19.7%
Fc1ccc(CNc2nc(-c3cccnc3)nc3ccccc23)cc1	-36.7%	1.7%	14.3%	-0.7%	-10.7%	-15.2%
CN(Cc1cccs1)C(=O)CN1CCN(S(=O)(=O)c2ccc3c(c2)OCCCO3)CC1	44.7µM*	/	17.1%	0.7%	-7.0%	-7.6%
C/C(=N\NC(=O)c1cc2ccccc2cc1O)c1cc2ccccc2o1	1.1%	-1.4%	7.8%	1.7%	-13.1%	-34.5%
Cc1ccc(S(=O)(=O)N2[C@@H](c3ccc(C(C)(C)C)cc3)C(C(=O)O)=CC[C@H]2c2ccc(C(C)C)cc2)cc1	/	/	8.5%	/	16.8µM*	79.4µM*
